Measured values: PubChem BioAssay AID2557 (NMMLSC, 2010)
Among all 330,000 compounds or so, about 650 (0.2%) were called active. This is one part of a sample in which actives are shown more often than they occur. Rule as the data show it: active = inhibition above about 50%; inactive = the rest.

target: Integrin alpha-4 (Homo sapiens) (UniProt P13612); assay: inhibition in human VLA-4 binding assay, primary screen, VLA-4 allosteric modulator project, MLPCN library, flow cytometry, VLA-4 expressing cells (AID 2557); settings: ligand binding flow cytometry, hits give high values, about 7 µM as worked out from the volumes in the protocol
Sequence (P13612 whole entry, looked up): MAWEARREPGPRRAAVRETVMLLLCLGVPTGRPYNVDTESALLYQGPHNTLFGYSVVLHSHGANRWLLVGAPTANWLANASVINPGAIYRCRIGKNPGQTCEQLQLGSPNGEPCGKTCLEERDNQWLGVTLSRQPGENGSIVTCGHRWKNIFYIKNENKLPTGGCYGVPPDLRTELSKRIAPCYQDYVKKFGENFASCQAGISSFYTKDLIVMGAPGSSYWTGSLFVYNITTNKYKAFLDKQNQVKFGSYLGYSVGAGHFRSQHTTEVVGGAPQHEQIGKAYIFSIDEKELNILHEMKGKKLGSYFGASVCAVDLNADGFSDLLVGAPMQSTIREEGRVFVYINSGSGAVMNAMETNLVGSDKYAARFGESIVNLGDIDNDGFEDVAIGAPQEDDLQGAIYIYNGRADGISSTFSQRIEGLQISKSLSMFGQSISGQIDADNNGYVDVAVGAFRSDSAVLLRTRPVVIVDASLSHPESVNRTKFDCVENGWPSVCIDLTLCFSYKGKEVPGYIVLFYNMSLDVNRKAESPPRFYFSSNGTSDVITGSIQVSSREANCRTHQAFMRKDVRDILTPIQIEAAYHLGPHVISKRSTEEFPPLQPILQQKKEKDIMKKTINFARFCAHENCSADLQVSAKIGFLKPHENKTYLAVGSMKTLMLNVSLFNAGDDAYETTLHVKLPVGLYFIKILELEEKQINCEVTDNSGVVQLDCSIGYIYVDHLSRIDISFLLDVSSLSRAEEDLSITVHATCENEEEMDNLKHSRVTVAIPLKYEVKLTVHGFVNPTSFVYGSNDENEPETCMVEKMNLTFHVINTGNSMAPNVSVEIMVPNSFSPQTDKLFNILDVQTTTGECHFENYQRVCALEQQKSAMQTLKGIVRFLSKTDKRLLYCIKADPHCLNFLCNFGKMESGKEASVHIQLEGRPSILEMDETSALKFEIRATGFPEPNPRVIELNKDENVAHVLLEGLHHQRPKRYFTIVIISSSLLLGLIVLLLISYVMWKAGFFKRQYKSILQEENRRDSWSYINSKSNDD

inhibition, inactive:
O=C(CCNC(=O)c1ccccc1Cl)NN=Cc1ccco1 4.92%, O=C(NCCc1c[nH]c2ccccc12)c1cccc(Br)c1 2.59%, CN(c1ccccc1)S(=O)(=O)c1ccc(Cl)c(C(=O)OCC(=O)NCc2ccco2)c1 17.3%, Cc1cc(C(=O)OC(C)C(=O)Nc2cccc(S(=O)(=O)N3CCOCC3)c2)c(C)o1 (stereo not drawn) 5.58%, COc1ccc(N=C2SC(C(=O)Nc3ccc(F)cc3)CC(=O)N2C)cc1 (stereo not drawn) 5.98%, Fc1cc(Br)ccc1NC(=S)Nc1cccnc1 12.9%, FC(F)Oc1ccccc1NC(=S)Nc1cccc(Cl)c1Cl 21.2%, CN1CCN(CC(=O)Nc2cccc([N+](=O)[O-])c2)CC1 -3.14%, O=C(O)CC(Cc1ccccc1)C(=O)Nc1ccc([N+](=O)[O-])cc1 (stereo not drawn) -9.76%, COc1ccc(-n2ncc3c2CC(C)(C)CC3NC(=O)CCc2c(C)nn(C)c2C)cc1 (stereo not drawn) 4.43%, COc1ccccc1NC(=O)/C=C/C(N)=O 17.5%, O=C(COc1ccc(S(=O)(=O)NCCc2ccccc2)cc1)N1CCCC1 3.9%, Cc1ccc(S(=O)(=O)N2CCN(C(=O)COC(=O)CNC(=O)c3ccc(C(C)(C)C)cc3)CC2)c(C)c1 -0.38%, CN1CCN(C(=O)Cn2c(C(F)(F)F)nc3ccccc32)CC1 5.72%, Cc1c(C=O)c2ccccn2c1C(=O)c1ccncc1 11.9%, Nc1nnnn1/N=C/c1cccc(Br)c1 0.88%, Cn1c(=NC(=O)c2ccc3c(c2)OCCO3)sc2cc(S(C)(=O)=O)ccc21 4.69%, CN(C(=O)COC(=O)Cn1cnc2c1c(=O)n(C)c(=O)n2C)C1(C#N)CCCCC1 0%, CC(C)(C)C1CCC(C(=O)Nc2cccnc2)CC1 (stereo not drawn) 13.3%, CCOC(=O)Nc1ccc(NC(=O)OCC)cc1 10.4%, COc1cccc(CCNC(=O)c2cccc(NC(=O)C3=C(C)OCCS3)c2)c1 4.07%, OCC1(CCOc2ccccc2)CCN(Cc2cn[nH]c2-c2ccccc2)CC1 0.87%, Cc1c(NC(=O)c2c([N+](=O)[O-])cnn2C)c(=O)n(-c2ccccc2)n1C 17.6%, Cc1cc(OCCN2CCCC2)cc(C(C)C)c1 -8.43%, O=S(=O)(O)c1nc2ccccc2n1Cc1ccc(Cl)cc1Cl 16.4%, Cc1ccccc1C(=O)Nc1cccc(-c2nnc(SCC(=O)O)n2C)c1 5.4%, C=CC(COCc1ccccc1)N(CC(=O)OC)S(=O)(=O)c1cc(Br)ccc1OC (stereo not drawn) 0.47%, CCn1c(/C=N/NC(=O)c2ccc(OC)cc2)nc2ccccc21 -11%, CSCc1cc(N(C)C)nc(SCc2ccc(Cl)cc2Cl)n1 -0.25%, O=C(COC(=O)c1ccc2ncsc2c1)Nc1ccc(Cl)cc1 -15.8%, Cc1cccc(OCCCC(=O)Nc2ccc(S(=O)(=O)N3CCCC3)cc2)c1 6.35%, COc1cccc(NC(=O)N2C3CCCC2CC(NC(C)=O)C3)c1 (stereo not drawn) 9.9%, CC(=NCc1ccc2c(c1)OCO2)C1=C(O)c2ccccc2C1=O 3.18%, O=C(CN1C(=O)NC2(CCCCC2)C1=O)NCCc1c[nH]c2ccccc12 4.17%, Cc1cccc2nc(CSc3nc4[nH]ncc4c(=O)n3-c3cccc(Cl)c3)cc(=O)n12 0.93%, Cc1cc(C)c(C#N)c(SCC(=O)NN2CC(=O)N(c3ccccc3F)CC2=O)n1 13.8%, CCOC(=O)c1sc(C)c2c1NC(C)(c1cccc3ccccc13)NC2=O (stereo not drawn) -0.92%, COc1ccccc1NC(=O)c1cc(Cl)nc2ccccc12 7.01%, CC1CC(C)CN(S(=O)(=O)c2cccc(C(=O)N3C(=O)c4cccc(N)c4C3=O)c2)C1 (stereo not drawn) 3.91%, Nc1nc(SCC(=O)NNc2c(Cl)cc(Cl)cc2Cl)n[nH]1 -17.3%, CCOC(=O)c1sc(NC(=O)CSc2nc(O)c(Cc3ccccc3)c(=O)[nH]2)nc1C 2.73%, COc1ccc(C2C(C#N)=C(N)Oc3n[nH]c(C)c32)cc1CN1CCN(c2ccc(F)cc2)CC1 (stereo not drawn) 5.55%, O=C(Cn1cc2c(n1)CCCCC2)NCCN1CCOCC1 -8.14%, COc1ccccc1/C=C/C(=O)OCC(=O)NC1CCCCCC1 9.38%, COc1ccccc1N1CCN(c2ncnc3sc(C)c(-c4ccccc4)c23)CC1 -10.6%, COCC1CCCN(Cc2nc(-c3ccc4c(c3)OCO4)no2)C1 (stereo not drawn) 9.31%, COC(=O)N/N=C/c1ccc(-c2ccc(Cl)c(Cl)c2)o1 12.9%, CS(=O)(=O)n1nc(-c2ccco2)nc1N 15.3%, Cc1ccccc1CN1CCNC(=O)C1CC(=O)NCCC1=CCCCC1 (stereo not drawn) -8.93%, CCCCn1c(N)c(N(CCC(C)C)C(=O)COC(=O)c2cccnc2OCC)c(=O)[nH]c1=O -4.24%, O=C(NCc1nnc(SCC(=O)N2CCC(Cc3ccccc3)CC2)o1)c1ccco1 -6.21%, CCOC(=O)c1ccc(NC(=O)c2ccc(NC(=O)C3CCCO3)cc2)cc1 (stereo not drawn) 6.76%, CCNC(=S)NNC(=O)C1CCN(Cc2ccccc2)CC1 8.74%, Cc1cc(C)nc(SCc2nnc(SCC(=O)OC3CCCCC3)o2)n1 -6.47%, Cc1cc2cc3c(N)[nH]nc3nc2cc1C 10.6%, COc1ccc(CCNC(=O)CCC(=O)NC2CCCCC2)cc1OC 4.77%, O=C(COc1ccccc1F)NNC(=O)c1ccc(N2CCCCC2)c([N+](=O)[O-])c1 19.2%, CCOC(=O)c1ccc(N2C(=O)CC(N3CCN(C(=O)c4ccccc4)CC3)C2=O)cc1 (stereo not drawn) 2.59%, COc1ncnc2c1N=C1CC(C)(C)CC(N)=C1S2 -11.6%, COC(=O)[C@@H]1C[C@@]2(O)[C@@H](O)[C@@H](O)[C@@H](O)C[C@H]2N1Cc1ccc(C)s1 23.4%, O=c1[nH]nc(SCCS(=O)(=O)c2ccc(F)cc2)n1-c1ccccc1C(F)(F)F 3.05%, O=C(Nc1ncccc1O)c1ccc(C(=O)c2ccccc2)cc1 16.6%, Cn1cc(CN2CCC(C(O)CCc3ccccc3)CC2)c(-c2ccccc2F)n1 (stereo not drawn) -11.7%, CC1(C)Cc2cccc(OCC(=O)N3CCN(c4ccc([N+](=O)[O-])cc4)CC3)c2O1 -21.6%, O=C(Nn1c(SCc2ccc([N+](=O)[O-])cc2)nc2ccccc2c1=O)c1ccc(F)cc1 -2.25%, Cc1noc(COc2ccccc2OCc2onc(C)c2Cl)c1Cl -0.81%, COC(=O)[C@@]12CCCN1[C@H](c1ccc(-c3ccc(F)cc3)c(OC)c1)[C@H]1C(=O)N(C)C(=O)[C@H]12 21.7%, CCCCOc1ccc(N(CC(=O)NC(C)C)C(=O)CCC(=O)Nc2ccccn2)cc1 23.1%, O=C(C1CCCO1)N1CCN(C(=S)NC2CC2)CC1 (stereo not drawn) 8.17%, Cc1nc2ccccc2c(=O)n1NC(=O)c1ccc(Cl)c([N+](=O)[O-])c1 8.96%, CCc1c(O)nc(SCC(=O)Nc2ccccc2)n(C(C)CC)c1=O (stereo not drawn) 9.62%, NC(=O)c1ccsc1NC(=O)c1ccco1 -45.2%, Cc1cnc(NC(=O)c2ccccn2)s1 11.4%, Cc1ccccc1OC(=O)Cn1c(C(F)(F)F)nc2ccccc21 7.11%, CC1=C(C/C=C(\C)CCCC(C)CCCC(C)CCCC(C)C)C(=O)c2ccccc2C1=O (stereo not drawn) -3.08%, O=C(NN1C(=O)C2C3C=CC(C4CC34)C2C1=O)c1ccc(Cl)cc1 (stereo not drawn) 0.6%, CCCC[C@@H]1CN=C(N)N1CCc1cc(C(F)(F)F)cc(C(F)(F)F)c1 8.42%, COc1cccc(N2C(=O)CC(N3CCc4ccccc4C3)C2=O)c1 (stereo not drawn) -4.39%, O=C(c1ccco1)N(Cc1nc2ccccc2c(=O)[nH]1)C1CCCC1 -4.47%

inhibition, active:
Cc1ccnc(NC(=O)c2ccco2)n1 63.2%, Cc1nn(CC(=O)Nc2ccc(C#N)cc2)c(C)c1[N+](=O)[O-] 56.9%, COCCNC(=O)Cn1cc2c(n1)CCCCC2 54.5%, COCCOC(=O)C1=C(C)Nc2nc(C)nn2C1c1ccccc1 (stereo not drawn) 76%, S=C(Nc1cccnc1)Nc1ccccn1 52.3%, Cc1cc(C(=O)OCC(=O)Nc2ccc(F)c(F)c2)c(C)o1 49.7%, COc1cccc(N2CCN(C3CC(=O)N(c4ccc(Cl)cc4)C3=O)CC2)c1 (stereo not drawn) 94.7%, NNC(=O)COc1ccc(C2SCCS2)cc1 54.2%, Cc1cc(C(=O)OCC(=O)NCc2ccco2)c(C)n1-c1ccccc1 64.6%, CC/C(O)=C1\C(=O)CC(C)(C)CC1=NCCc1nc2ccccc2[nH]1 55.8%, COc1ccccc1NC(=O)c1cc(Cl)nnc1Cl 50.6%, O=C(Cn1c(NCCO)nc2ccccc21)c1ccc(Cl)cc1Cl 62.2%, Cc1cc(C)cc(C(=O)NCC(=O)OCC(=O)N2CCCCC2)c1 51.9%, Cc1cnc(NC(=O)CSc2nnc(C)s2)s1 58.3%
